{"source": "PubChem BioAssay AID1259343", "about": "(VanderVen Lab, College of Veterinary Medicine, Cornell …, 2017)", "note": "Hit rate of the full screen: of about 6,200 compounds, about 2,900 (47%) were called active. So high a share suggests a set chosen from earlier hits. This is one part of the list. Unmarked numbers belong to inactive results. Cut-off read from the data, not from the text of the source: active = inhibition above about 50%; inactive = the rest.", "data": [{"assay": "Mycobacterium tuberculosis growth inhibition, primary screen (AID 1259343)", "details": "inhibition: at 10 µM, active compounds read high; outcome: 10 uM", "values": [{"smiles": "C/C(=C/C(=O)NCCc1ccccc1F)CCc1ccccc1", "inhibition": "23.7%"}, {"smiles": "O=S(=O)(Nc1nc2ccccc2s1)c1ccc(Br)s1", "inhibition": "70.2% (active)"}, {"smiles": "Oc1ccc(N=Nc2ccc3c(c2)OCO3)c2ccccc12", "inhibition": "-28.6%"}, {"smiles": "COc1cc(C(=O)NS(=O)(=O)c2ccc(Cl)cc2)ccc1OC(C)C", "inhibition": "28.1%"}, {"smiles": "O=C(Cc1cc(-c2cc3ccccc3o2)on1)N1CCCCC1", "inhibition": "22.8%"}, {"smiles": "Cc1cc(NC(=O)c2cc3ccccc3o2)n(-c2nc(C)c(C)c(=O)[nH]2)n1", "inhibition": "-29.9%"}, {"smiles": "COCCNC(=S)NN=Cc1cccs1", "inhibition": "38.1%"}, {"smiles": "CC(c1nnc(-c2ccccc2)o1)N(C)CC12CC3CC(CC(C3)C1)C2", "note": "(stereo not drawn)", "inhibition": "-23%"}, {"smiles": "Oc1c(Cl)cc(Cl)c(Cl)c1Cc1c(O)c(Cl)cc(Cl)c1Cl", "inhibition": "102% (active)"}, {"smiles": "COC(=O)C1=C(C(=O)OC)SC(=CC(=S)c2ccc(OC)cc2)S1", "inhibition": "82.8% (active)"}, {"smiles": "Cc1cc(=O)[nH]c(-n2nc(-c3cccs3)cc2NC(=O)c2ccc(Br)o2)n1", "inhibition": "97.5% (active)"}, {"smiles": "Cn1c(=NN=Cc2ccccc2C(F)(F)F)sc2ccccc21", "inhibition": "-39.7%"}, {"smiles": "O=S(=O)(Nc1nc2ccccc2nc1OCC(F)(F)F)c1cccs1", "inhibition": "71.9% (active)"}, {"smiles": "O=C(NC1CCc2ccccc21)c1ccc(-c2ccc3c(c2)OCCO3)s1", "note": "(stereo not drawn)", "inhibition": "34.8%"}, {"smiles": "CC(NC(=O)C/C=C/c1cccc(F)c1)C(O)Cc1ccccc1", "note": "(stereo not drawn)", "inhibition": "15.7%"}, {"smiles": "Nc1ccc(S(=O)(=O)Nc2ccc([N+](=O)[O-])cc2O)cc1", "inhibition": "53.9% (active)"}, {"smiles": "O=S(=O)(Nc1ccc(Cl)cc1F)c1ccc(Cl)s1", "inhibition": "-6.72%"}, {"smiles": "COC(=O)C(Nc1ccc(OC)cc1)(c1cc(OC)c(O)c(OC)c1)C(F)(F)F", "note": "(stereo not drawn)", "inhibition": "84% (active)"}, {"smiles": "Cc1cc(C(=S)N=P(N(C)C)(N(C)C)N(C)C)c(C)n1-c1ccccc1", "inhibition": "98.9% (active)"}, {"smiles": "O=C(/C=C/c1ccc([N+](=O)[O-])s1)Nc1nnc(C2COc3ccccc3O2)o1", "note": "(stereo not drawn)", "inhibition": "101% (active)"}, {"smiles": "O=c1[nH]n(-c2ccc([N+](=O)[O-])cc2)c(=O)c2ccccc12", "inhibition": "90% (active)"}, {"smiles": "COc1ccc(/C=N\\Nc2nc(-c3ccc4c(c3)OCCO4)cs2)cc1OC", "inhibition": "85.6% (active)"}, {"smiles": "Cc1ccc(-c2cnn3c(NCCOCCO)cc(C(C)(C)C)nc23)cc1", "inhibition": "-3.38%"}, {"smiles": "COc1ccc(-c2noc(CSc3nnc(-c4ccc5c(c4)OCO5)o3)n2)cc1OC", "inhibition": "78.9% (active)"}, {"smiles": "O=S(=O)(Nc1cc(Cl)ccc1O)c1cc(Br)ccc1Br", "inhibition": "105% (active)"}, {"smiles": "CC(C)NC(=O)Nc1cccc(C(=O)Nc2ccc(C(C)C)cc2)c1", "inhibition": "35.6%"}, {"smiles": "O=C(Cc1cc(-c2ccc(Cl)cc2)on1)NCCC1=CCCCC1", "inhibition": "37.4%"}, {"smiles": "CCOC(=O)C1(Cc2cccc(C(F)(F)F)c2)CCN(Cc2ccc(C#CCCO)cc2)CC1", "inhibition": "51.2% (active)"}, {"smiles": "O=c1[nH]c2ccc(S(=O)(=O)Nc3ccc(Cl)cc3Cl)cc2s1", "inhibition": "19%"}, {"smiles": "O=C(NCCC1=CCCCC1)c1c(O)nc2sccn2c1=O", "inhibition": "83.9% (active)"}, {"smiles": "Cc1cc(C)c(C)c(C(=O)/C=C/C(=O)O)c1C", "inhibition": "85.5% (active)"}, {"smiles": "Nc1scc(-c2ccc(Oc3ccccc3)cc2)[n+]1CCCS(=O)(=O)[O-]", "inhibition": "68.1% (active)"}, {"smiles": "CCN(C(=O)c1cccc(Br)c1C)c1ccccc1", "inhibition": "-6.9%"}, {"smiles": "CCOc1cc(Cl)ccc1NC(=O)Nc1cccnc1", "inhibition": "32%"}, {"smiles": "Cc1cc(NC(=O)c2cccc([N+](=O)[O-])c2C)n(-c2nc(C)c(C)c(=O)[nH]2)n1", "inhibition": "98.3% (active)"}, {"smiles": "O=C(NCC12CC3CC(CC(C3)C1)C2)c1ccccc1", "inhibition": "25.9%"}, {"smiles": "COc1cc2c(cc1OC)CN(C(=O)CCl)CC2", "inhibition": "83.7% (active)"}, {"smiles": "CCOC(=O)N1CCN(C(=O)c2cc(COc3ccc(C)c(C)c3)on2)CC1", "inhibition": "74.9% (active)"}, {"smiles": "CCCCOc1c(I)cc(CNCCN(C)C)cc1OCC", "inhibition": "-1.94%"}, {"smiles": "O=C(CCl)N1CCN(Cc2c(F)cccc2Cl)CC1", "inhibition": "66.2% (active)"}, {"smiles": "CN(C)C(=O)c1csc(-c2csc(NCC3CCC3)n2)c1", "inhibition": "38.9%"}, {"smiles": "CN(C)c1ccc(NC(=O)C2C[C@H]2c2ccccc2)cc1C(=O)NC1CCCCC1", "note": "(stereo partly drawn)", "inhibition": "20%"}, {"smiles": "Fc1ccc(-n2nnc3c(SCc4cccc(F)c4)ncnc32)cc1", "inhibition": "-31.5%"}, {"smiles": "Cc1c(C(=O)NCc2ccccc2C(F)(F)F)sc(=O)n1Cc1cccc(C(F)(F)F)c1", "inhibition": "18.8%"}, {"smiles": "Cc1cc(C)c2c(=O)[nH]c(SCc3nnc(-c4ccc(Cl)cc4)o3)nc2n1", "inhibition": "-6.74%"}, {"smiles": "CCOc1ccc(NC(=O)N2CCC(CCc3ccc(C(F)(F)F)cc3)CC2)cc1", "inhibition": "78.8% (active)"}, {"smiles": "CN(C)c1cc(-c2noc(Cc3ccccc3Cl)n2)ccn1", "inhibition": "67% (active)"}, {"smiles": "Cc1cccc2cc(CNC(C)Cc3ccco3)c(Cl)nc12", "note": "(stereo not drawn)", "inhibition": "24.3%"}, {"smiles": "COCc1ccccc1CNC(=O)CN1CCC(C)Sc2ccccc21", "note": "(stereo not drawn)", "inhibition": "-20.7%"}, {"smiles": "CCC(CNC(=O)/C=C/c1sccc1C)c1ccccc1", "note": "(stereo not drawn)", "inhibition": "28.2%"}, {"smiles": "COc1cccc(C(CN2CCN(C(=O)C=C(C)C)CC2)OCc2cccc(Cl)c2)c1", "note": "(stereo not drawn)", "inhibition": "-4.3%"}, {"smiles": "CC1Cc2cc(S(N)(=O)=O)ccc2N1CCCc1ccccc1", "note": "(stereo not drawn)", "inhibition": "-10.1%"}, {"smiles": "Cc1cc(=O)[nH]c(-n2nc(C)cc2NC(=O)c2ccc(C(F)(F)F)cc2)n1", "inhibition": "98.6% (active)"}, {"smiles": "COc1ccc(OCCSCc2nc3sc4c(c3c(=O)[nH]2)CCC(C)C4)cc1", "note": "(stereo not drawn)", "inhibition": "54.4% (active)"}, {"smiles": "CCCCNC(=S)NNc1ncnc2sc(C)c(C)c12", "inhibition": "65.6% (active)"}, {"smiles": "c1ccc(-c2cc(NC3CCCC3)nc3ccccc23)cc1", "inhibition": "67.7% (active)"}, {"smiles": "COc1ccc2c(c1)OCC(Cc1ccc(OC)c(OC(C)=O)c1)C2=O", "note": "(stereo not drawn)", "inhibition": "96.6% (active)"}, {"smiles": "CSc1nc(N2CCCC2)c2cnn(CCNC(=O)c3cccs3)c2n1", "inhibition": "9.6%"}, {"smiles": "FC(F)(F)CCc1ccnc(N[C@@H]2C[C@H]2c2ccccc2)n1", "inhibition": "30.5%"}, {"smiles": "O=C1N=C(c2ccccc2)OC1=CC=Cc1ccccc1", "inhibition": "-12.3%"}, {"smiles": "c1ccc(CCc2cn(CC3COc4ccccc4O3)nn2)cc1", "note": "(stereo not drawn)", "inhibition": "55.8% (active)"}, {"smiles": "Cc1cc(C)nc(Oc2ccc(Br)cc2Br)n1", "inhibition": "75.3% (active)"}, {"smiles": "C=CCN=c1scc(-c2ccc(OC(F)F)cc2)n1N=Cc1ccc2c(c1)OCO2", "inhibition": "-11.8%"}, {"smiles": "Cc1ccc(Nc2nc(-c3ccccc3)nc(Cl)c2N)cc1", "inhibition": "45.9%"}, {"smiles": "COc1ccc(CN2CCN(c3ncnc4c3cnn4-c3ccccc3)CC2)cc1F", "inhibition": "82.1% (active)"}, {"smiles": "Cc1ccc(-c2nc(CN3CCN(c4ccc(Cl)cn4)CC3)c(C)o2)o1", "inhibition": "47.3%"}, {"smiles": "CC(=O)c1ccc(OCC(=O)NC(C)c2ccc(CC(C)C)cc2)cc1", "note": "(stereo not drawn)", "inhibition": "46.8%"}, {"smiles": "Cc1sc(-c2cccc(O)c2)nc1-c1ccccc1", "inhibition": "23.1%"}, {"smiles": "CCc1cc(=O)[nH]c(-n2nc(C)cc2NC(=O)c2ccc([N+](=O)[O-])cc2)n1", "inhibition": "101% (active)"}, {"smiles": "Cc1ccc(C)c2c(C)c(C(=O)NCC3(C)CCCO3)oc12", "note": "(stereo not drawn)", "inhibition": "38.4%"}, {"smiles": "NCCOB(c1ccccc1)c1ccccc1", "inhibition": "101% (active)"}, {"smiles": "Fc1ccc(-c2nnn(Cc3ccccc3Br)n2)cc1", "inhibition": "-14%"}, {"smiles": "CCc1c(C)nc(-n2nc(C)cc2NC(=O)c2ccc(C)c(C)c2)[nH]c1=O", "inhibition": "42.5%"}, {"smiles": "CC(=O)NCCC(=O)Nc1ccc(Oc2ccc(C#N)cc2)c(Cl)c1", "inhibition": "-2.79%"}, {"smiles": "O=c1ccc(-c2cccc(Br)c2)nn1Cc1cccc(F)c1", "inhibition": "48.5%"}, {"smiles": "COc1cccc(Oc2ccc3c(C4CC4)noc3n2)c1", "inhibition": "93% (active)"}, {"smiles": "CCc1nnc(NC(=O)C2CC2)s1", "inhibition": "68.7% (active)"}, {"smiles": "O=C(O)c1cc(Br)ccc1N=Cc1nc(-c2ccc(Cl)cc2)oc1O", "inhibition": "50.4% (active)"}, {"smiles": "Cc1oc(-n2cccc2)c(C#N)c1C(=O)NC1CCC(C)CC1", "note": "(stereo not drawn)", "inhibition": "77.2% (active)"}, {"smiles": "COc1ccc(N2CCN(C(=O)CCl)CC2)cc1", "inhibition": "77.2% (active)"}, {"smiles": "CCN1CC(CN(C)C(=O)Nc2nc3ccccc3s2)Oc2ccccc21", "note": "(stereo not drawn)", "inhibition": "12.4%"}, {"smiles": "C[n+]1c2cc(N)ccc2cc2ccc(N)cc21", "inhibition": "92% (active)"}, {"smiles": "Cc1cccc(Nc2nnc(-c3ccncc3)o2)c1", "inhibition": "-7.46%"}, {"smiles": "COc1ccc(CCCc2n[nH]c(=S)o2)cc1", "inhibition": "99.7% (active)"}, {"smiles": "COc1ccc(Nc2ncc([N+](=O)[O-])cc2[N+](=O)[O-])cc1", "inhibition": "inactive"}, {"smiles": "NC(Cc1ccccc1)c1csc(Nc2nncc3ccccc23)n1", "note": "(stereo not drawn)", "inhibition": "89.8% (active)"}, {"smiles": "O=C(Nc1nnc(-c2ccc3c(c2)CCCC3)o1)c1ccc([N+](=O)[O-])s1", "inhibition": "101% (active)"}, {"smiles": "S=c1[nH]nc(-c2ccccc2)c2ccccc12", "inhibition": "70.8% (active)"}, {"smiles": "CC1CCC(C(C)C)c2[nH]nc(-c3ccccc3O)c21", "note": "(stereo not drawn)", "inhibition": "4.33%"}, {"smiles": "Cc1nc(-c2ccc(Cl)cc2)nc(N2CCNCC2)c1C", "inhibition": "79.2% (active)"}, {"smiles": "CC1(C)C2CCC1(C)C(NC(=O)COc1ccccc1Cl)C2", "note": "(stereo not drawn)", "inhibition": "91.4% (active)"}, {"smiles": "O=C(C1CC1)N1CCC(NCc2ccc(-c3cccc(Br)c3)s2)CC1", "inhibition": "44.8%"}, {"smiles": "CS(=O)c1c(Cl)cccc1NC(=O)N1CCN(c2ncc(Cl)cc2Cl)CC1", "note": "(stereo not drawn)", "inhibition": "-25.6%"}, {"smiles": "O=[N+]([O-])c1ccc(Cl)c(S(=O)(=O)Nc2ccc(F)cc2Cl)c1", "inhibition": "78.2% (active)"}, {"smiles": "CN(Cc1nc(-c2cccs2)no1)CC1Cc2ccccc2O1", "note": "(stereo not drawn)", "inhibition": "inactive"}, {"smiles": "CC(C)c1nnc(SCc2cccnc2)c2c1cnn2-c1ccc(F)cc1", "inhibition": "48%"}, {"smiles": "Clc1cccc(-c2ccc3nnc(Cl)nc3c2)c1", "inhibition": "101% (active)"}, {"smiles": "CC(C)(C)c1cc(/C=C(\\C#N)C(N)=S)cc(C(C)(C)C)c1O", "inhibition": "102% (active)"}, {"smiles": "COc1ccc(CN2CCN(C(c3ccc(F)cc3)c3ccc(F)cc3)CC2)c(OC)c1OC", "inhibition": "29.5%"}, {"smiles": "O=C1NC(=S)C(=Cc2ccc(-c3nc4ccccc4s3)o2)S1", "inhibition": "77.4% (active)"}, {"smiles": "O=C1c2cccc(O)c2CCN1Cc1ccc(Cl)cc1", "inhibition": "58% (active)"}, {"smiles": "CNC(=O)c1ccccc1NC(=O)c1ccc(C)c(Br)c1", "inhibition": "23.1%"}, {"smiles": "CN(Cc1cccc(F)c1)C(=O)c1ccc(NC(=O)C2CC2)s1", "inhibition": "-11.3%"}]}]}
